According to PubChem BioAssay (EPA / NIEHS):
Inconclusive results are not listed. Activity calls are given as the source filed them. How the source made its calls, unless noted: active means hit-call score of the fitted dose curve at least 0.9, where 1 is the maximum; inactive means score below 0.9.

Columns and labels:
[1] = ATG_TCF_b_cat_CIS: Attagene CIS-FACTORIAL HepG2 Assay for human T-Cell-Factor with beta-catenin (TCF/b-cat) (AID 2282965); conditions: HepG2 TCF/beta-catenin cis-reporter transcription, actives raise or lower the signal
Summary of the method: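 Endogenous transcription factor activity is captured through cis-promoter reporter constructs transiently introduced into human HepG2 liver cells. Induced reporter mRNA is measured after 24 h and fitted bidirectionally relative to DMSO.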

[2] = ATG_TAL_CIS: Attagene CIS-FACTORIAL HepG2 Assay for human TAL Basal Promoter (AID 2282966); conditions: HepG2 Attagene cis-factorial TAL promoter reporter; actives raise or lower the signal;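 further: background control endpoint measuring basal TAL promoter reporter mRNA not a specific factor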
Summary of the method: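 Fluorescence of labelled reporter cDNA fragments, resolved by capillary electrophoresis, gave the readout. Human HepG2 liver cells carried transiently transfected cis-element reporter units and were treated for 24 hours; activity was fitted bidirectionally against DMSO.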

[3] = ATG_TGFb_CIS: Attagene CIS-FACTORIAL HepG2 Assay for human Transforming Growth Factor (TGF) (AID 2282967); conditions: HepG2 Attagene CIS TGFb reporter, mRNA transcription; actives raise or lower the signal
Summary of the method: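 Transcript-level reporter readout: HepG2 transfectants, 24 h exposure, RNA to cDNA, reporter-specific PCR, fluorescent primer extension, capillary sizing against ROX standards. Gain- or loss-of-signal relative to DMSO.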

[4] = target: Estrogen receptor (Homo sapiens) (UniProt P03372); test: ATG_ERa_TRANS: Attagene TRANS-FACTORIAL HepG2 Assay for human Estrogen Receptor alpha (ERa) (AID 2282970; active means hit-call score of the fitted dose curve at least 0.9, where 1 is the maximum); conditions: HepG2 Attagene TRANS ERa GAL4 reporter, mRNA
Chain of Estrogen receptor (Homo sapiens) (P03372 whole entry, looked up, the tested form may be a part): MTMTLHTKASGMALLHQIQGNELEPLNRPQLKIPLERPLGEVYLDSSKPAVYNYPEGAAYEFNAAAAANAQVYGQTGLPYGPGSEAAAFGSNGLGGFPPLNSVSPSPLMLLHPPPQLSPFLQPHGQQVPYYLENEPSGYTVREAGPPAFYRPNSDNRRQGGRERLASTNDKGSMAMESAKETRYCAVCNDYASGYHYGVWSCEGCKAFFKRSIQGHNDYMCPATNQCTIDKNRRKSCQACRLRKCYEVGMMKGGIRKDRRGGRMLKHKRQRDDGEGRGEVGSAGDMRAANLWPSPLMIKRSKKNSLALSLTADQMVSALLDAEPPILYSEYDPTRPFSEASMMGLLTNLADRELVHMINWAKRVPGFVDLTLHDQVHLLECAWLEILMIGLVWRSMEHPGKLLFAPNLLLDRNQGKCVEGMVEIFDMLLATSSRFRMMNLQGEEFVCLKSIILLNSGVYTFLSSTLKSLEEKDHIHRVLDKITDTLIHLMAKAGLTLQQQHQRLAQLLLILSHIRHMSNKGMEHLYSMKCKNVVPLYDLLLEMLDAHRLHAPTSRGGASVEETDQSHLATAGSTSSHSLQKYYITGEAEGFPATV
Summary of the method: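 Human liver HepG2, transient transfection of multiple GAL4-UAS reporter units; TRANS format (exogenous NR-Gal4 chimera). 24 h dosing. Readout: reporter mRNA, RT-PCR, 6-FAM primer extension, HpaI digest, capillary electrophoresis. Positive direction vs DMSO.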

[5] = target: X-box-binding protein 1 (Homo sapiens) (UniProt P17861); test: ATG_Xbp1_CIS: Attagene CIS-FACTORIAL HepG2 Assay for human X-box Binding Protein 1 (XBP1) (AID 2282972); conditions: HepG2 XBP1 cis-element reporter, Attagene multiplex; actives raise or lower the signal
Chain of X-box-binding protein 1 (Homo sapiens) (P17861 whole entry, looked up): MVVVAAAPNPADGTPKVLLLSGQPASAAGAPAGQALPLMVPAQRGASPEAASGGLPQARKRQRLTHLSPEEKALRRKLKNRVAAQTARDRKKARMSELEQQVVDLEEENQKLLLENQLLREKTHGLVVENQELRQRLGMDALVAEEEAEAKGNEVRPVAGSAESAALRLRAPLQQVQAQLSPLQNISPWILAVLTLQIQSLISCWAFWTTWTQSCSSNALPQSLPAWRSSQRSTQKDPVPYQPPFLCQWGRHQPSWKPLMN
Summary of the method: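 HepG2 cells transiently transfected with multiple cis-element reporter units report endogenous TF activity; 24 h exposure, then reporter mRNA measured by RT-PCR, 6-FAM labelling, HpaI digestion and capillary electrophoresis. Bidirectional fitting versus DMSO.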

[6] = ATG_M_19_TRANS: Attagene TRANS-FACTORIAL HepG2 Assay for M19 Transcription Factor (Internal Marker) (AID 2282974; active means hit-call score of the fitted dose curve at least 0.9, where 1 is the maximum); conditions: HepG2 Attagene TRANS-FACTORIAL M19 internal marker reporter
Summary of the method: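 Transfected HepG2 (GAL4-UAS MRTUs), 24 h compound, TriZol RNA, DNase-treated RT, reporter PCR, FAM label, HpaI digest, CE fluorescence; gain vs DMSO.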

[7] = ATG_GAL4_TRANS: Attagene TRANS-FACTORIAL HepG2 Assay for GAL4 (Internal Marker) (AID 2282976; active means hit-call score of the fitted dose curve at least 0.9, where 1 is the maximum); conditions: HepG2 Attagene TRANS GAL4 internal marker reporter
Summary of the method: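 First, HepG2 cells were transfected with reporter units under GAL4-UAS control. Next, they were treated with chemical for 24 h. Finally, RNA was reverse-transcribed, PCR-amplified, FAM-labelled and resolved by capillary electrophoresis, with induction scored against DMSO.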

[8] = target: Oxysterols receptor LXR-beta (Homo sapiens) (UniProt P55055); test: ATG_LXRb_TRANS: Attagene TRANS-FACTORIAL HepG2 Assay for human Liver X Receptor beta (LXRb) (AID 2282981; active means hit-call score of the fitted dose curve at least 0.9, where 1 is the maximum); conditions: HepG2 Attagene TRANS GAL4-LXRb reporter, mRNA
Summary of the method: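 Transient transfection HepG2 (multiplexed RTUs, GAL4-UAS); NR-Gal4 chimera; 24 h exposure; RNA → RT-PCR → 6-FAM primer extension → HpaI → CE; increase vs DMSO.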

[9] = target: Nuclear receptor subfamily 4 group A member 2 (Homo sapiens) (UniProt P43354); test: ATG_NURR1_TRANS: Attagene TRANS-FACTORIAL HepG2 Assay for human Nuclear Receptor Related Protein 1 (NURR1) (AID 2282985; active means hit-call score of the fitted dose curve at least 0.9, where 1 is the maximum); conditions: HepG2 Attagene TRANS reporter, mRNA readout
Chain of Nuclear receptor subfamily 4 group A member 2 (Homo sapiens) (P43354 whole entry, looked up, the tested form may be a part): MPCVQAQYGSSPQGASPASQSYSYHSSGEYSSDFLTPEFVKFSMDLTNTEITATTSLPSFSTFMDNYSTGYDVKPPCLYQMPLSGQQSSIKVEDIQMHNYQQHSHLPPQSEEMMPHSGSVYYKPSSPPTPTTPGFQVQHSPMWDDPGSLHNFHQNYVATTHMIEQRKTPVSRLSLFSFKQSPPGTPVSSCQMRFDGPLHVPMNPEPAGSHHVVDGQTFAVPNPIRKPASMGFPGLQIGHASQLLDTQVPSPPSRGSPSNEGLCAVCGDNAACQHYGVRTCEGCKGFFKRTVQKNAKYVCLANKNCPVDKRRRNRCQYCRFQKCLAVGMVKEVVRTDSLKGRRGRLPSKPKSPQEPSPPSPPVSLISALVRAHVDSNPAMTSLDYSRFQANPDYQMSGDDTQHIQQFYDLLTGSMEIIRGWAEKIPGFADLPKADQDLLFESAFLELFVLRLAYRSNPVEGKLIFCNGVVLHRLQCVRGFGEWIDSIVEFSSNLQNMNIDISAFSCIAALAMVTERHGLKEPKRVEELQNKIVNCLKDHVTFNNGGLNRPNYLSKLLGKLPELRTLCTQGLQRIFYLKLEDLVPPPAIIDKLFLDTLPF
Summary of the method: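 Transient transfection of HepG2, human liver cells, with multiple GAL4-UAS reporter transcription units. Cells dosed 24 h, RNA isolated, reverse-transcribed, PCR-amplified, FAM-labelled, HpaI-digested, sized by capillary electrophoresis. DMSO served as negative control.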

[10] = target: Transcriptional activator Myb (Homo sapiens) (UniProt P10242); test: ATG_Myb_CIS: Attagene CIS-FACTORIAL HepG2 Assay for human Myeloblastosis (Myb) Proto-Oncogene Transcription Factor (AID 2282986); conditions: HepG2 Attagene CIS-FACTORIAL Myb reporter transcription; actives raise or lower the signal
Chain of Transcriptional activator Myb (Homo sapiens) (P10242 whole entry, looked up): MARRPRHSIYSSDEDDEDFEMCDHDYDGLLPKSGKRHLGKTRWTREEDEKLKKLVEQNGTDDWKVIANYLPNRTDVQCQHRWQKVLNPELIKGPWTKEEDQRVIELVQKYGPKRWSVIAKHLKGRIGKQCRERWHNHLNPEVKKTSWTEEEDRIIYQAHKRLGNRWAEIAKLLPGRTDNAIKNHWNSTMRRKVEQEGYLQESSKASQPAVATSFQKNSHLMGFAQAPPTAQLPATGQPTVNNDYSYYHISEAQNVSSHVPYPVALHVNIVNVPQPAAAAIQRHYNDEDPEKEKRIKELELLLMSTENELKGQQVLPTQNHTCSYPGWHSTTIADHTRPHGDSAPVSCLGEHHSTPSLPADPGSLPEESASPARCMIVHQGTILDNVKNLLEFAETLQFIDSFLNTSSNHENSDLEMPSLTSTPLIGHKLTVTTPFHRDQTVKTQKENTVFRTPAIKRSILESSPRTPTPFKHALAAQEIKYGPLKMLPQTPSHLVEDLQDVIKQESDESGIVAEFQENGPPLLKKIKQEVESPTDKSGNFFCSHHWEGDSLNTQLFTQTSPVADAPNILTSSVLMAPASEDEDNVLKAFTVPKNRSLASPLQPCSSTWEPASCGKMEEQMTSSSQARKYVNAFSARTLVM
Summary of the method: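 After 24 h of compound dosing, total RNA from transfected HepG2 cells is reverse-transcribed and the reporter sequences amplified, labeled and separated by capillary electrophoresis. Values come from bidirectional fitting against DMSO.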

[11] = target: Nuclear receptor subfamily 1 group I member 3 (Homo sapiens) (UniProt Q14994); test: ATG_CAR_TRANS: Attagene TRANS-FACTORIAL HepG2 Assay for human Constitutive Androstane Receptor (CAR) (AID 2282969; active means hit-call score of the fitted dose curve at least 0.9, where 1 is the maximum;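 further: activators raise reporter mRNA above DMSO so AC50 marks induction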); conditions: HepG2 Attagene TRANS-FACTORIAL CAR reporter
Chain of Nuclear receptor subfamily 1 group I member 3 (Homo sapiens) (Q14994 whole entry, looked up, the tested form may be a part): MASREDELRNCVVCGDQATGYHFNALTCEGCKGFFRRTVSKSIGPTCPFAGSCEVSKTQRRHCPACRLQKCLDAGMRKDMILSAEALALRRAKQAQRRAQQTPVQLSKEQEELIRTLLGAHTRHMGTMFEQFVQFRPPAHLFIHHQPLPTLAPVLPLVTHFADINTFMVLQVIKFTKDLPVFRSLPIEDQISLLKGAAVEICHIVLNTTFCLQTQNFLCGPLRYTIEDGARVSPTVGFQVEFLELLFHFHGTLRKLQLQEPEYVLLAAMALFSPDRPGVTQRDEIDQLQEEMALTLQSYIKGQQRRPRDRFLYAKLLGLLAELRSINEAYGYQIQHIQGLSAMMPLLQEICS
Summary of the method: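 Readout is reporter mRNA induction, quantified by fluorescent primer extension and capillary electrophoresis after RT-PCR. Cells were HepG2 transiently carrying chimeric NR-Gal4 constructs with GAL4-UAS reporters, treated for 24 h; activity scored upward from DMSO.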

[12] = target: Oxysterols receptor LXR-alpha (Homo sapiens) (UniProt Q13133); test: ATG_LXRa_TRANS: Attagene TRANS-FACTORIAL HepG2 Assay for human Liver X Receptor alpha (LXRa) (AID 2282980; active means hit-call score of the fitted dose curve at least 0.9, where 1 is the maximum); conditions: HepG2 Attagene TRANS reporter, LXRa transactivation
Chain of Oxysterols receptor LXR-alpha (Homo sapiens) (Q13133 whole entry, looked up, the tested form may be a part): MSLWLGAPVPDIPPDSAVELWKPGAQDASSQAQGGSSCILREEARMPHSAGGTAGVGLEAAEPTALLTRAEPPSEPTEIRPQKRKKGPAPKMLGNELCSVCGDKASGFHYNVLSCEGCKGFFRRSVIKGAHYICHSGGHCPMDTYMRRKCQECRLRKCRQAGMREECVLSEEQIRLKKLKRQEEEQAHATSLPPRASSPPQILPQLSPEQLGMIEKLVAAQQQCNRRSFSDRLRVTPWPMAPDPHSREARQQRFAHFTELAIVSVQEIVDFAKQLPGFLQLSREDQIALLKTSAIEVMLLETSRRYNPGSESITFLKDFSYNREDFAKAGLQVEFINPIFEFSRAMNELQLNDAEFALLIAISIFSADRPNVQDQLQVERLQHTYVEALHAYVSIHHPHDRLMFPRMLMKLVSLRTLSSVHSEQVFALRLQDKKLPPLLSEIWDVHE
Summary of the method: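 Transfect HepG2 with GAL4-UAS multiplex reporter constructs (TRANS format, chimeric receptor-GAL4); treat 24 h; extract RNA, reverse-transcribe, PCR-amplify, FAM-label, HpaI-digest; resolve fragments by capillary electrophoresis. Upward response vs DMSO.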

[13] = target: Hepatocyte nuclear factor 4-alpha (Homo sapiens) (UniProt P41235); test: ATG_HNF4a_TRANS: Attagene TRANS-FACTORIAL HepG2 Assay for human Hepatocyte Nuclear Factor 4 alpha (HNF4a) (AID 2282982; active means hit-call score of the fitted dose curve at least 0.9, where 1 is the maximum); conditions: HepG2 HNF4a transactivation reporter, mRNA readout
Chain of Hepatocyte nuclear factor 4-alpha (Homo sapiens) (P41235 whole entry, looked up, the tested form may be a part): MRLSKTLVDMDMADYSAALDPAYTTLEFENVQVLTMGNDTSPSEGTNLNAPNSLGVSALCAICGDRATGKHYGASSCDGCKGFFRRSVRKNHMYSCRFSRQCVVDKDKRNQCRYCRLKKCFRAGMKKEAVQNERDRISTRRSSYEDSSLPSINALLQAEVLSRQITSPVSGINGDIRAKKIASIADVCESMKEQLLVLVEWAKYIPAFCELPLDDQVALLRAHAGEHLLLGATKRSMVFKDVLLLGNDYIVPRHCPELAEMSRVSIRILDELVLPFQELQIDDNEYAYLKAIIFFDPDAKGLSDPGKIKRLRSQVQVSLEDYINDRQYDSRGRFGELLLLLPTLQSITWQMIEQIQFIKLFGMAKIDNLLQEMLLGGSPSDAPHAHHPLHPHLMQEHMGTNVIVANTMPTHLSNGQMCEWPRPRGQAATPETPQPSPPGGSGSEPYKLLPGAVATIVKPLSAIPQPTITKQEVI
Summary of the method: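 Readout is fluorescent reporter-transcript fragments resolved by capillary electrophoresis after RT-PCR from HepG2 cells dosed for 24 h. Cells carried transfected GAL4-UAS reporter constructs measuring exogenous NR-GAL4 chimera activity; DMSO served as baseline.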

[14] = target: Estrogen-related receptor gamma (Homo sapiens) (UniProt P62508); test: ATG_ERRg_TRANS: Attagene TRANS-FACTORIAL HepG2 Assay for human Estrogen-Related Receptor gamma (ERRg) (AID 2282977; active means hit-call score of the fitted dose curve at least 0.9, where 1 is the maximum;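 further: hits increase reporter signal over DMSO so potencies reflect activators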); conditions: HepG2 Attagene TRANS reporter, ERRg transactivation
Chain of Estrogen-related receptor gamma (Homo sapiens) (P62508 whole entry, looked up, the tested form may be a part): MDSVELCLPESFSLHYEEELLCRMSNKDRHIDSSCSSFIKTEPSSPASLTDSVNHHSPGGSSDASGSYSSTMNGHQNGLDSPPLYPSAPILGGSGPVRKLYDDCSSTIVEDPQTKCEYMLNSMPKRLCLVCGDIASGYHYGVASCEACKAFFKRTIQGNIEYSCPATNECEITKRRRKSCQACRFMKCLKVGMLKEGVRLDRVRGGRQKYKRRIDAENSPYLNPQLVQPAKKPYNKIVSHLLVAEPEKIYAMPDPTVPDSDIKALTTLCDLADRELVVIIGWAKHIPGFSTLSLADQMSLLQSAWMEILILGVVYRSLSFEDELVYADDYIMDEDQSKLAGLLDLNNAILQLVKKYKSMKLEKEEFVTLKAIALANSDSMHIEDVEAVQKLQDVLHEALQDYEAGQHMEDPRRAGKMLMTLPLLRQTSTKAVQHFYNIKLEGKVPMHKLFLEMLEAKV
Summary of the method: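 Transfect HepG2 with multiple GAL4-UAS reporter transcription units; dose chemicals 24 h; isolate RNA, reverse-transcribe with oligo(dT), PCR-amplify, label with 6-FAM, digest with HpaI; size fragments by capillary electrophoresis. DMSO serves as negative control.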

[15] = target: Glucocorticoid receptor (Homo sapiens) (UniProt P04150); test: ATG_GR_TRANS: Attagene TRANS-FACTORIAL HepG2 Assay for human Glucocorticoid Receptor (GR) (AID 2282978; active means hit-call score of the fitted dose curve at least 0.9, where 1 is the maximum;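 further: activators score as hits since higher reporter transcript over DMSO is fitted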); conditions: HepG2 Attagene TRANS GR reporter, mRNA transcription
Chain of Glucocorticoid receptor (Homo sapiens) (P04150 whole entry, looked up): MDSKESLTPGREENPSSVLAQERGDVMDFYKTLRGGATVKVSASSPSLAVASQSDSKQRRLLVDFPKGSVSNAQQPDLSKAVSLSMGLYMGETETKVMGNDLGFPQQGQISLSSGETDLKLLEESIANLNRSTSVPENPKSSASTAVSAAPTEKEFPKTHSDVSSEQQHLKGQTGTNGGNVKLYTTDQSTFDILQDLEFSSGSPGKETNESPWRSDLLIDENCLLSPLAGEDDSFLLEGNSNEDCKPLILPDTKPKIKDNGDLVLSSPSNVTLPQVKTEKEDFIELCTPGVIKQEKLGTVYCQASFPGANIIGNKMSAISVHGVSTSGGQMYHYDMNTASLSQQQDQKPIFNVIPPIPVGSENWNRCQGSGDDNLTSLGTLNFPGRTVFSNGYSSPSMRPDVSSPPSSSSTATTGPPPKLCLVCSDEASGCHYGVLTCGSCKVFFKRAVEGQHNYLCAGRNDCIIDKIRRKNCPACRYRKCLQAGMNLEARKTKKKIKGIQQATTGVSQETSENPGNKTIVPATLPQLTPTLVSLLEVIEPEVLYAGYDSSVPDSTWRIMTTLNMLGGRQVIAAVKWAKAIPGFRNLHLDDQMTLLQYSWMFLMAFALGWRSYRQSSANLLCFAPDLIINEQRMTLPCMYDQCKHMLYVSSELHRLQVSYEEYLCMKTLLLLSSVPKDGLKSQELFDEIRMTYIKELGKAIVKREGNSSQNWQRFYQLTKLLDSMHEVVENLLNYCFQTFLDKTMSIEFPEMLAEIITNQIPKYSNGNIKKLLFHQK
Summary of the method: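 After 24 h incubation with test chemical, transfected HepG2 cells were lysed for RNA; reporter cDNA was amplified, FAM-labelled, HpaI-digested and sized on a capillary analyser. Signal gain relative to DMSO was scored.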

[16] = ATG_VDRE_CIS: Attagene CIS-FACTORIAL HepG2 Assay for human Vitamin D Receptor Element (VDRE) (AID 2282968); conditions: HepG2 VDRE cis-reporter transcription, actives raise or lower the signal
Summary of the method: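 Reporter mRNA induction, quantified by capillary electrophoresis of fluorescently labelled RT-PCR products, was read 24 h after dosing HepG2 cells carrying transiently transfected cis-regulated reporter units; gain or loss relative to DMSO.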

[17] = ATG_M_32_TRANS: Attagene TRANS-FACTORIAL HepG2 Assay for M32 Transcription Factor (Internal Marker) (AID 2282984; active means hit-call score of the fitted dose curve at least 0.9, where 1 is the maximum;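 further: transcript level of a background control reporter unit measured by RT-PCR and capillary electrophoresis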); conditions: HepG2 Attagene TRANS M32 internal marker reporter
Summary of the method: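 Measures reporter mRNA induction in human HepG2 liver cells after 24 h chemical treatment. Transcripts from transiently transfected GAL4-UAS reporter units are amplified, fluorescently labelled and sized by capillary electrophoresis; gain of signal relative to DMSO.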

Measured: outcome

NCCO
inactive: [1] | [2] | [3] | [4] | [5] | [6] | [7] | [8] | [9] | [10]

O=C(OCCCCCOC(=O)c1ccccc1)c1ccccc1
inactive: [1] | [2] | [3] | [11] | [4] | [5] | [6] | [7] | [12] | [13] | [9] | [10]

Clc1cc(Cl)c(Cl)cc1Cl
inactive: [1] | [2] | [3] | [5] | [14] | [15] | [13] | [9] | [10]

CCCCN(CCCC)CCCC
inactive: [1] | [2] | [3] | [16] | [4] | [5] | [13] | [17] | [9] | [10]

COc1ccc2c(c1)c(CC(=O)O)c(C)n2C(=O)c1ccc(Cl)cc1
inactive: [1] | [2] | [3] | [16] | [5] | [6] | [12] | [17] | [10]

CC(=O)OC/C=C(\C)CCC=C(C)C
inactive: [1] | [2] | [3] | [4] | [5] | [6] | [15] | [17] | [10]
